# Screening results from PubChem.
# Sampled rows, rich in hits. Any-hit rate of the full collection: about 20%.
# HCMV inh – blocks human cytomegalovirus replication | HFF cells, HCMV-luciferase reporter, 72 h; active compounds read low | activity change, negative = inhibition, % at 57.5 µM | 410,000 tested, 4.5% active; in the data active means activity change below about -60%; inconclusive means no clear call, values can overlap the other calls; inactive means above about -39%; further: on the % scale 0 is the no-effect control and ±100 the full control effect
#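 Two compound doses tested in HFFs infected with HCMV-luciferase, MOI 1 PFU/cell, 72 h at 37C. Lysate luminescence read with OneGlo; data normalized against buffer-only and 10uM Salinomycin inhibitor controls.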
# Shiga inhibitor – blocks Shiga toxin action in Vero cells; Vero cells, Shiga toxin protein synthesis inhibition reporter; inhibition, % at 38.7 µM; 290,000 tested, 9.2% active; AID 2315; in the data active means inhibition mostly above about 28%, no sharp cut-off; inactive means mostly below about 43%; further: 0% is about no effect
# Pf growth 96h – P. falciparum growth inhibition at 96 hours; P. falciparum luciferase reporter growth, 96 h; Potency, µM (highest dose often 28.7 µM), inactives show at the top dose activity change, negative = inhibition, usual class: inhibitors; 320,000 tested, 6.9% active; AID 504834; further: potency means the concentration at half of the fitted maximal effect; on the % scale 0 is the no-effect control and ±100 the full control effect
#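 Erythrocytes infected with luciferase-expressing P. falciparum were dispensed at 2% hematocrit and 0.05% parasitemia (final), then incubated with compounds 96 hours at 37 C in 5% CO2. Luminescence after detection reagent addition reported growth.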
# Pf growth 48h – P. falciparum growth inhibition at 48 hours (one generation); P. falciparum luciferase growth in erythrocytes, 48 h; Potency, µM (doses to about 28.7 µM), for inactives: at the highest dose activity change, negative = inhibition, usual class: inhibitors; 310,000 tested, 5.9% active; further: potency means the concentration at half of the fitted maximal effect; on the % scale 0 is the no-effect control and ±100 the full control effect
#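 Luciferase-expressing parasites in RBCs, 2% Hct / 0.1% parasitemia final; RPMI 1640 + 0.5% Albumax; 37 C, 5% CO2, one generation; luminescence read-out, lower signal = inhibition.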
# CHX counter – counter-screen hit for Shiga toxin inhibitors, cycloheximide; cell reporter, cycloheximide protein synthesis inhibition counterscreen; max response, %; AID 2314; 300,000 tested, 12% active; in the data active means max response mostly above about 13%, no sharp cut-off; inactive means mostly below about 14%; further: read at 38.3 µM for the half of the compounds with a filed dose; 0% is about no effect
# * marks the source's active call; other numbers are inactive results; ? = inconclusive; nt = not tested or not shown; + = active, no number; [ ] = dose if it differs, or a comment. Unless noted, the call rests on the fitted dose curve; in most records, active means well fitted inhibition curve with a large enough effect; inconclusive means small, poorly fitted or top-dose-only effect, or another doubt; inactive means no such curve, though single readings can be large or run the other way.
SMILES,HCMV inh,Shiga inhibitor,Pf growth 96h,Pf growth 48h,CHX counter
COc1ccccc1C(=O)Nc1ccc(OC(C)C(=O)N2CCOCC2)cc1 (configuration not stated),?,nt,?,-22.0%,nt
NC1=NC(=O)/C(=C/c2ccc(-c3ccc(S(N)(=O)=O)cc3)o2)S1,-17.4,-5.6,30.8%,47.2%,-1.0
NC(=O)C(c1ccc(Br)cc1)c1ccc(C(=O)c2ccccc2)cc1 (configuration not stated),-33.8,-6.6,5.0%,-0.8%,23.2*
COc1ccccc1OC(=O)c1ccc2nsnc2c1,7.3,14.7,0.0%,24.3%,9.9*
Oc1ccc(Br)cc1-c1cc(-c2ccccc2Cl)[nH]n1,0.0,42.5*,4.15µM*,2.94µM*,19.1*
O=C(NCc1cccs1)c1ccc([N+](=O)[O-])cc1,?,-12.2,?,12.4%,9.6
CC1CCc2c(cc(-c3ccccc3)n2-c2ccc(C(=O)NC(C)C)cc2)C1 (configuration not stated),-99.2*,nt,nt,nt,nt
CCOc1ccc(OCc2nnc(SCC(=O)NC3CCS(=O)(=O)C3)n2-c2ccc(Cl)cc2)cc1 (configuration not stated),-19.2,35.8,?,-22.0%,-3.8
COc1ccc(-c2cc(C(=O)Nc3sc4c(c3C#N)CCCC4)c3ccccc3n2)cc1,-32.0,-11.6,33.8%,3.1%,-1.6
COc1ccc(C)cc1S(=O)(=O)N(C)CC(=O)N1CCN(c2ccccc2)CC1,-33.9,26.2,21.0%,-31.1%,1.2
O=C(NCc1ccc(Cl)cc1)C1CCN(S(=O)(=O)N2CCOCC2)CC1,?,-9.9,-20.2%,9.0%,7.4
COc1ccc(NC(=O)N2C[C@H]3[C@@H](c4ccccc42)[C@@H](CO)N3C(=O)C2CC2)cc1,11.9,nt,nt,nt,nt
COc1ccc(N=C2SC(CC(=O)Nc3ccc(OC)cc3OC)C(=O)N2C)cc1 (configuration not stated),28.3,-12.6,4.8%,-13.1%,-1.9
COc1ccc(/C=C/c2cc(C(=O)O)c3ccccc3n2)cc1,-5.7,-12.5,?,?,14.6*
CCOc1ccc(C(=O)NC(=S)Nc2ccccc2N2CCOCC2)cc1Br,21.4,-9.2,-6.4%,?,-2.7
CC(=O)Nc1ccc(Nc2cc3c(cn2)nc(-c2cccc(F)c2)n3C)cc1,21.4,nt,nt,nt,nt
CCOCCCNC(=S)Nc1ccc2nc3n(c(=O)c2c1)CCCCC3,-35.1,-5.3,-20.3%,-10.6%,6.2
CCC(CO)NCc1ccc(OCC(=O)Nc2cccc(C(F)(F)F)c2)c(OC)c1 (configuration not stated),8.2,-4.9,-20.4%,-0.6%,-2.5
CC(=O)c1cc(C(=O)N2CCc3c([nH]c4ccccc34)C2CC(C)C)[nH]n1 (configuration not stated),8.0,11.0,9.28µM*,?,-0.9
Nc1ccc(OCCc2ccccc2)cc1,6.3,29.0*,?,?,30.8*
CC(=O)Nc1ccc(/C=C/c2noc(-c3ccccc3O)n2)cc1,104.3,53.7*,108.8%,91.4%,21.0
O=C(Cc1ccccc1[N+](=O)[O-])NCCSCc1c(F)cccc1Cl,56.4,40.4,-3.8%,-9.1%,40.4*
Cc1nc2ccc(NC(=O)c3ccc([N+](=O)[O-])cc3[N+](=O)[O-])cc2s1,-16.1,27.1,?,?,13.1
COC(=O)/C(C#N)=C/c1c(N2CCN(c3ccccc3)CC2)nc2c(C)cccn2c1=O,-16.5,-6.3,?,9.28µM*,0.2
COc1ccccc1C(=O)NCCC(=O)Nc1ccc(S(=O)(=O)N2CCCC(C)C2)cc1 (configuration not stated),8.9,nt,?,14.7µM*,nt
SMILES,HCMV inh,Shiga inhibitor,Pf growth 96h,Pf growth 48h,CHX counter
C=CC[C@@H]1Cc2c(Br)ccc(Br)c2[C@@H](CC=C)N1,-27.3,-5.7,-10.6%,?,8.5
CCOc1ccc2ccccc2c1/C=N/NC(=O)c1ccc(C)nc1,-32.3,-5.8,25.8%,0.0%,2.0
Cc1sc2ncnc(N3CCCC(C)C3)c2c1C (configuration not stated),?,6.4,17.7%,7.9%,-5.7
COc1ccc(CN2CCN(CCCCOc3ccc(Cl)cc3)CC2)c(OC)c1OC,?,4.4,-7.7%,-4.4%,8.2
COc1ccc(-c2c(C#CC(C)(C)O)c3ccccc3n2C)cc1,24.2,nt,nt,nt,nt
Cn1nc(CC(=O)Nc2ccc(N3CCN(C(=O)OC(C)(C)C)CC3)cc2)c2ccccc2c1=O,-79.0*,17.5,18.8%,?,-1.5
COCCNC(=O)C1CCCN(S(=O)(=O)c2ccc3c(c2)CC(C)N3C(=O)C2CC2)C1 (configuration not stated),108.5,-10.0,-17.2%,0.6%,-2.9
COc1cccc(CN2CCNC(=O)C2CC(=O)N(C)CC2CCOCC2)c1OC (configuration not stated),7.6,8.4,?,7.2%,-1.2
COC(=O)[C@@H]1[C@@H](CO)[C@@H]2Cn3c(ccc(Br)c3=O)[C@H]1N2S(=O)(=O)c1cn(C)cn1,65.2,nt,nt,nt,nt
O=C(c1cc2cc3ccc(Cl)cc3nc2o1)N1CCCCCC1,nt,79.1*,-8.5%,2.9%,21.5*
Cc1nc(-c2cccc(S(=O)(=O)N3CCC(C(=O)NCc4ccccc4Cl)CC3)c2)no1,-9.4,nt,nt,nt,nt
CCOc1ccc(N2C(=O)CC(Cc3ccccc3OC)C2=O)cc1 (configuration not stated),-4.1,-3.8,-9.9%,20.7%,-2.3
COc1cccc(CNC(=O)CCCN2C(=O)CSc3c2c(C)nn3-c2ccccc2)c1OC,-4.1,nt,nt,nt,nt
CC(=O)c1ccc(Nc2nc3c(S(=O)(=O)c4ccccc4)nnn3c3ccc(Cl)cc23)cc1,-12.0,nt,nt,nt,nt
O=C(COc1ccc(Cl)cc1)N1CCCCCCC1,2.1,6.9,?,48.8%,12.5
Cc1ccc(OCC(=O)NNC(=O)C2CCCO2)c(C)c1 (configuration not stated),29.9,11.8,42.5%,?,21.3*
Cc1cccc(N2CCN(C(=O)c3cn4ccccc4n3)CC2C)c1 (configuration not stated),-61.5*,-4.4,-15.6%,-4.1%,8.3
COc1ccccc1N1CCN(c2ccc(-c3ccccc3)nn2)CC1,-95.6*,138.9*,3.4%[5.75 µM],-65.1%,42.2*
O=C(c1ccccc1)N1CCN(c2nc3ccc([N+](=O)[O-])cc3s2)CC1,-66.6*,10.1,-19.5%,-3.5%,4.2
Cc1ccc(Cc2cnc(NC(=O)c3cccs3)s2)cc1,75.3,192.5*,-58.0%,107.3%,45.6*
COc1ccccc1N1CCN(c2cc(N3CCCC3)nc(C)n2)CC1,-103.5*,-4.1,6.1%,?,-3.7
CN(C)CC1CCCCC1OC(=O)/C=C/c1ccc(Cl)cc1Cl (configuration not stated),10.1,-9.6,29.4%,3.8%,5.2
Cc1nn(-c2ccc(N3CCOCC3)nn2)c(C)c1CCC(=O)NCc1ccc(F)cc1,1.2,-4.9,?,9.2%,-3.6
CC1=CC(=C(C#N)C#N)C=C(C)N1CCN1CCNCC1,3.2,-11.8,0.3%,8.0%,2.7
C[C@@H]1CC=C[C@H]2[C@H]1C(=O)N(Cc1ccccc1)[C@H]2c1ccc(C(F)(F)F)cc1,-26.0,-5.0,?,?,-1.2
SMILES,HCMV inh,Shiga inhibitor,Pf growth 96h,Pf growth 48h,CHX counter
COc1ccc(C(Cl)=C(C=O)c2ccc(OC)c(OC)c2)cc1OC,-5.8,nt,nt,nt,nt
C=CCN(C)CCCCCCOc1ccc(C(=O)c2ccc(Br)cc2)c(F)c1,nt,-8.7,nt,nt,11.7
CCOC(=O)c1c(CN(C)C)n(C)c2c(O)c(N=NC(N)=O)c3ccc(Br)cc3c12,-14.9,22.0,4.3%,0.415µM*,-0.7
c1ccc(CNc2nc(-c3cccnc3)nc3ccccc23)cc1,-36.9,-6.0,8.28µM*,9.28µM*,-1.6
CCc1cccc(NC(=O)C2CCCN2S(=O)(=O)c2ccc3nc(-c4ccccc4)[nH]c3c2)c1 (configuration not stated),-60.3*,nt,nt,nt,nt
Cc1cccc(NC(=O)c2cnc3sccn3c2=O)c1C,76.3,65.8*,-17.7%,98.9%,24.0*
Cc1ccc(CNC(=O)c2csc3c2CCCCC3)cc1,-28.9,11.8,?,10.7%,-0.9
O=C(Nc1ccc(Br)c2cccnc12)c1cccc2ccccc12,10.2,nt,nt,nt,nt
